Laboratory results: PubChem BioAssay AID651593 (National Center for Advancing Translational Sciences (NCATS), 2012)
Where “and” joins values, the source holds several entries; their conditions need not be identical. Equal entries are not always repeated. About 860 (78%) of roughly 1,100 compounds were called active. Roughly 19% stayed inconclusive and do not appear here. The call rests on the fitted dose curve; in most records, active means well fitted activation curve with a large enough effect; inconclusive means small, poorly fitted or top-dose-only effect; inactive means flat fitted curve, though single readings scatter. The set was probably picked from earlier hits. Some of the results follow.

Assay: qHTS of Nrf2 Activators: Hit Validation in Primary Assay; further: nearly all actives have a fitted effect of over 70% in size
Settings: Nrf2/ARE reporter cell assay; Potency: activation; series mostly up to 46.1 µM
Procedure, shortened: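 Luminescence from Steady-Glo lysis reagent, read after 30 min, reported ARE-luciferase activity in AREc32_fluc stable cells. Compounds were tested at several concentrations, incubated 24 h at 37 °C with 5% CO2 following overnight seeding.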
Potency means the concentration at half of the fitted maximal effect.

Structure (SMILES) | Potency
C/C(=N\NC(=S)NCC(C)(C)C)c1cc(F)cc(F)c1O | inactive
CCn1c(/C=C/c2ccccc2[N+](=O)[O-])nc2ccccc2c1=O | 3.66 µM (active)
O=c1c2ccccc2oc2cc(Br)ccc12 | 2.59 µM (active)
CCCCC1C(=O)N(c2ccccc2)N(c2ccc(O)cc2)C1=O (stereo not drawn) | inactive
COc1ccc(Br)cc1/C=N/Nc1ccccn1 | 2.59 µM (active)
CN(C)c1oc(/C=C/c2ccccc2)nc1C#N | 3.26 µM (active)
O=[N+]([O-])c1cccc2ccc(/C=C/c3ccc(Cl)cc3)nc12 | 1.16 µM (active)
c1ccc(N=Nc2cn[nH]c2-c2ccco2)cc1 | 9.2 µM (active)
COc1ccc(-c2nnc3c4ccccc4c(C)nn23)cc1 | 3.66 µM (active)
O=Cc1c(Sc2ccccn2)nc2ccccn2c1=O | 20.6 µM (active)
CC(=O)c1sc(Nc2ccccc2)nc1C | 18.4 µM (active)
COc1ccc(NC(=O)c2cc(-c3ccco3)on2)c(OC)c1 | 2.31 µM (active)
Brc1ccc(C2=CC(c3ccco3)n3nnnc3N2)cc1 (stereo not drawn) | 9.2 µM (active)
COc1cc(NC(=S)Nc2ccccn2)c(OC)cc1Cl | 5.17 µM (active)
COc1ccc(OC)c(C(=O)Nc2c(O)ccc3ccccc23)c1 | 5.8 µM (active)
COc1ccc2[nH]c3c(NCc4ccco4)ncnc3c2c1 | 2.59 µM (active)
O=C(N/N=C/C(Br)=C/c1ccccc1)c1ccc([N+](=O)[O-])cc1 | 18.4 µM (active)
O=C(/C=C/c1ccccc1Cl)Nn1cnc2ccccc2c1=O | 2.91 µM (active)
FC(F)(F)c1cc(-c2ccco2)nc(NCc2ccco2)n1 | 11.6 µM (active)
Cc1ccc(OCC(=O)Nc2cccc3ccccc23)c([N+](=O)[O-])n1 | 11.6 µM (active)
O=C(c1ccc(S(=O)(=O)Cc2cc(F)ccc2F)c([N+](=O)[O-])c1)N1CCCC1 | 7.31 µM (active)
O=C1CC(c2ccco2)CC(O)=C1C=Nc1cc(Cl)ccc1O (stereo not drawn) | 4.61 µM (active)
O=C(N/N=C/c1ccsc1)c1ccc2ccccc2n1 | 16.4 µM (active)

Structure (SMILES) | Potency
Cc1cccc(NC(=O)Nc2ccc(Br)cc2)n1 | 8.2 µM (active)
COc1cc2c(c(Br)c1N)-c1cc(Br)c(N)cc1C2=O | 4.11 µM (active)
N#Cc1ccccc1N/C=C/C(=O)c1ccc(Cl)cc1 | 2.31 µM (active)
CCC/C(=N\NC(=O)c1ccco1)c1ccc(Cl)s1 | 5.17 µM (active)
O=C(CSc1nnc2c(n1)[nH]c1ccccc12)NCc1ccco1 | 20.6 µM (active)
O=C(NCc1ccccc1)c1c(Cl)nc(Cl)c(Cl)c1Cl | 2.91 µM (active)
N#C/C(=C\c1ccccc1[N+](=O)[O-])c1nc(C2CC2)cs1 | 11.6 µM (active)
Clc1cc(Cl)cc(Nc2ncnc(-n3cccc3)n2)c1 | 2.59 µM (active)
Cc1cc(C)c2c(NC(=S)NC(=O)c3ccccc3)nn(C)c2n1 | 7.31 µM (active)
COC(=O)c1ccc2nc(-c3cccc(Cl)c3)c(Cc3ccccc3OC)n2c1 | 2.91 µM (active)
CCCCn1c(O)c(N=Nc2ccccn2)c2ccccc21 | 2.91 µM (active)
Brc1cc(Cc2nnc(-c3ccccc3)o2)c(Br)s1 | 8.2 µM (active)
CCCn1nc([N+](=O)[O-])c(C(C#N)c2nc3ccccc3s2)c(Cl)c1=O (stereo not drawn) | 2.31 µM (active)
COc1ccc([N+](=O)[O-])cc1C1NN=C(c2ccccc2O)S1 (stereo not drawn) | 2.91 µM (active)
COc1ccc(OC)c2sc(NC(=O)CCS(=O)(=O)c3ccccc3)nc12 | 3.26 µM (active)
CS(=O)(=O)Nc1ccc(C(=O)Nc2cccc([N+](=O)[O-])c2)cc1 | 7.31 µM (active)
N#CC1=C(N)Oc2c(ccc3ccccc23)C1c1ccsc1 (stereo not drawn) | inactive
c1ccc(N/N=C2\CCCc3ccccc32)nc1 | 14.6 µM (active)
O=C(COc1cccnc1[N+](=O)[O-])Nc1cccc2ccccc12 | 16.4 µM (active)
C/C(=N\NC(=O)CSc1nc2ccccc2s1)c1ccco1 | 5.17 µM (active)
c1coc(CSc2ncnc3c2oc2ccccc23)c1 | 2.91 µM (active)
COc1ccc(S(=O)(=O)N2CCN(C(=O)c3ccc([N+](=O)[O-])o3)CC2)cc1 | 5.8 µM (active)
CC(=O)N1CCc2c(sc(NC(=O)CCS(=O)(=O)c3ccccc3)c2C#N)C1 | 18.4 µM (active)

Structure (SMILES) | Potency
N#C/C(=C(/O)c1ccco1)c1nc2ccccc2[nH]1 | 2.59 µM (active)
CC(C)=NNc1cnnc2ccc([N+](=O)[O-])cc12 | 18.4 µM (active)
O=[N+]([O-])c1ccc(Cl)cc1N/N=C/c1ccncc1 | 0.731 µM (active)
O=C(/C=C/c1ccco1)Nc1cccc2cccnc12 | 0.82 µM (active)
Cc1ccc(S(=O)(=O)c2nc(S(C)(=O)=O)sc2N2CC(C)OC(C)C2)cc1 (stereo not drawn) | 18.4 µM (active)
Brc1cc2c(cc1/C=N/Nc1nc3ccccc3s1)OCO2 | 2.31 µM (active)
CNC(=O)c1ccsc1NC(=O)c1ccc(Cl)s1 | 7.31 µM (active)
N/C(=N\OC(=O)c1ccccc1Cl)c1ccncc1 | 9.2 µM (active)
O=[N+]([O-])c1cccc2ccc(/C=C/c3cccc(Br)c3)nc12 | 1.84 µM (active)
O=C(N/N=C/C=C/c1ccco1)c1cnccn1 | 9.2 µM (active)
COC(=O)/C=C1/S/C(=N/N=C/c2ccco2)NC1=O | 0.82 µM (active)
CC1CCc2c(cc(-c3ccccc3)n2-c2ccc(C(=O)NC(C)C)cc2)C1 (stereo not drawn) | 23.1 µM (active)
O=C(NC(=S)Nc1nc(-c2ccccc2)cs1)c1cccs1 | 3.66 µM (active)
FC(F)(F)c1cc(-c2cccs2)nc(-n2cc(Br)cn2)n1 | 1.3 µM (active)
COc1ccccc1NC(=O)/C=C\c1ccco1 | 1.84 µM (active)
N#C/C(=C(/O)c1ccco1)c1nc2ccccc2s1 | 1.64 µM (active) and 2.06 µM (active)
COC(=O)c1sccc1NC(=O)Nc1ccc(Cl)c(Cl)c1 | 14.6 µM (active)
CC1(C)CC[C@]2(C(=O)n3ccnc3)CC[C@]3(C)[C@H](C(=O)C=C4[C@@]5(C)C=C(C#N)C(=O)C(C)(C)[C@@H]5CC[C@]43C)[C@@H]2C1 | 0.092 µM (active)
CCN(C(=O)Cn1nnc2sc(-c3ccccc3)cc2c1=O)c1cccc(C)c1 | 2.31 µM (active)
CC(=O)Nc1ccc(O)c(-c2nc3ccccc3s2)c1 | 2.06 µM (active)
Cc1nc(NCc2ccco2)nc2c1C(=O)CC(C)C2 (stereo not drawn) | 1.84 µM (active)
CC(=O)c1cc2c(cc1NC(=O)c1ccco1)OCCO2 | 3.66 µM (active)
